Sampled rows, rich in hits. Any-hit rate of the full collection: about 6.9%.
MPTP inh = blocks calcium-induced mitochondrial swelling; isolated mouse mitochondria, Ca2+ swelling absorbance, 30 min; inhibition, % at 10 µM; 360,000 tested, 1.4% active; AID 602449;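 active = inhibition of 50% or more, scaled per plate between neutral and stimulator controls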;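 note: 0% = DMSO wells given calcium and 100% = 1 mM EGTA wells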
CSC inhib = blocks cancer stem cells | cancer stem cell-like cells viability, luminescence | inhibition, % at 7.5 µM | 300,000 tested, 1.1% active | AID 2717; in the data active = inhibition above about 75%; inconclusive = no clear call, values can overlap the other calls; tested in HMLE shEcad cells
Mdm2-MdmX inh = human Mdm2/MdmX binding inhibition | O15151+Q00987 | SaOS-2 split-luciferase Mdm2/MdmX complementation, luminescence | inhibition, % at 8 µM | 330,000 tested, 3% active;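 active = inhibition of at least 50% at 8 µM in the primary screen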
SKKanGAS inh = blocks kanamycin growth of S. pyogenes SKKanGAS strain; BacTiter-Glo, 6 h; inhibition, % at 7.5 µM; 300,000 tested, 1.3% active; AID 1662;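 active = mean replicate score, as percent of positive control median, at least 50; inconclusive = mean below 50 but one replicate at or above 50; inactive = mean and every replicate below 50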;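 note: strain carries kanamycin resistance gene driven by streptokinase promoter and grows in 40 µg/ml kanamycin; loss of luminescence reflects streptokinase promoter inhibition or plain growth inhibition; 0% = median of DMSO wells and 100% = positive control at its reference dose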
NR3A LBD binder = modulators (binders) of human NR3A ligand-binding domain; 340,000 tested, 2.5% active; AID 1259313; Tm shift relative to glycine control, % at 25 µM; NR3A LBD differential scanning fluorimetry, Tm shift; 0% = protein alone, 100% = glycine-bound protein;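 active = melting temperature shift of at least 10% of the positive control shift, at one fixed dose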
Beta cell apopt = blocks beta cell apoptosis; INS-1E cytokine-induced death, ATP luminescence, 48 h; percent of positive-control rescue, neutral wells zero; protection from apoptosis, % (concentration not given with the values); 300,000 tested, 0.8% active; AID 435005;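 active = Every replicate reaches about 75%, or at least half do and their mean reaches it too, limit read from the data; inconclusive = At least half of replicates reach the limit but their mean does not; inactive = Under half of replicates reach the limit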;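 note: 0% = cytokine-treated negative control wells and 100% = positive control rescue; higher means more ATP so stronger rescue from cytokine killing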
Mdm2-MdmX conf = confirmation of human Mdm2/MdmX interaction inhibitors. shares compounds with Mdm2-MdmX inh. Mdm2-MdmX binding, luminescent assay. inhibition, % at 8 µM. 10,000 tested, 55% active. AID 489028; in the data active = inhibition above about 40%
FLuc counter = counter-screen for Mdm2/MdmX inhibitors: full-length luciferase | shares compounds with Mdm2-MdmX inh | 6,200 tested, 77% active | SaOS-2 full-length luciferase counterscreen, luminescence | inhibition, % at 8 µM;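 active = mean inhibition at 8 µM reaching about 37%, which flags the compound as non-specific, limit read from the data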;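 note: p53-null SaOS-2 cells with luciferase driven by a doxycycline-inducible promoter; compound on cells about two nights before reading with doxycycline added after day one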
Numbers without * were called inactive; ? = inconclusive; . = no result shown.

SMILES | MPTP inh | CSC inhib | Mdm2-MdmX inh | SKKanGAS inh | NR3A LBD binder | Beta cell apopt | Mdm2-MdmX conf | FLuc counter
CC(C)=CCc1cc2c(=O)c3c(O)c4c(cc3oc2c(O)c1O)OC(C)C4(C)C (stereo not given) | . | 5 | 92* | 103* | . | 109* | 39 | 63*
Cc1cc(C)cc(N(CC(=O)NC2CCC(C)CC2)S(=O)(=O)c2c(C)[nH]c(=O)[nH]c2=O)c1 (stereo not given) | 3 | -22 | 9 | -3 | 2 | -5 | . | .
Cn1cc(SCC(=O)Nc2nc3ccccc3s2)c2ccccc21 | 1 | -6 | 78* | 7 | -4 | -26 | 67* | 62*
Cn1cc(C(=O)Nc2ccc(F)c(Cl)c2)cn1 | -2 | -11 | -4 | 2 | 2 | 9 | . | .
CC1=C(C(=O)N2CCOCC2)C(c2ccc(OC(F)F)cc2)NC(=S)N1c1ccccc1 (stereo not given) | -1 | -9 | -17 | -1 | 0 | -6 | . | .
CCn1c(CC(=O)Nc2cccc(OC)c2)nnc1SCC(=O)Nc1nccs1 | 0 | -5 | 57* | -2 | 1 | -1 | 54* | 59*
O=C(Nc1nc2ccc(S(=O)(=O)N3CCCC3)cc2s1)C1CCCCC1 | 0 | 58 | 66* | 11 | -2 | 7 | 57* | 70*
O=C(CCCN1C(=O)/C(=C/c2cccc(Br)c2)SC1=S)Nc1ccccn1 | 2 | 44 | 69* | 28 | 1 | -21 | 84* | 31
COc1ccc(NC(=O)c2cc(-c3ccccn3)nc3c(C)cc(C)cc23)c(C)c1 | 0 | 1 | 77* | -3 | 1 | -3 | 47* | 104*
COc1ccc(/C(N)=N/OC(=O)c2c(-c3ccccc3Cl)noc2C)cc1OC | 1 | 25 | 100* | -7 | 18* | 7 | 96* | 96*
Nc1c(C(=O)NCc2ccc(F)cc2)c2nc3ccccc3nc2n1CCCN1CCOCC1 | -6 | ? | 54* | 20 | 2 | -8 | 20 | .
C#CC(=O)N(c1ccc(OC)c(OC)c1)C(C(=O)NC1CCCC1)c1cccs1 (stereo not given) | 0 | 10 | 99* | -7 | 1 | 50 | 100* | 53*
COc1cc(/C=N/N=C(N)N)ccc1OCc1ccc(Cl)cc1 | 4 | 50 | 101* | 11 | -7 | 98* | 50* | 127*
CCCCCCCn1c2c(c(=N)c3c1CCC3)CCCC2 | 8 | . | . | 7 | -2 | . | . | .
COC(=O)c1ccc(C(=O)NC2CCCc3c2cnn3-c2cc(F)cc(F)c2)nc1 (stereo not given) | 1 | -7 | 58* | 4 | -4 | 2 | 50* | 57*
CCCS(=O)(=O)NC(=O)C1(C)CCN(C(=O)c2cncc(Br)c2)C1 (stereo not given) | 0 | . | . | . | . | . | . | .
CC1(C)C[C@H]2C3=CCC4[C@@]5(C)CC[C@H](O)C(C)(C)C5CC[C@@]4(C)[C@]3(C)[C@@H](O)[C@@H](O)[C@@]2(CO)[C@@H](O)[C@@H]1O (stereo not given in full) | -2 | -22 | 24 | . | -6 | 8 | . | .
O=C(CCN1C(=O)C2CC=CCC2C1=O)Nc1nccs1 (stereo not given) | 2 | -1 | 35 | -4 | 0 | -7 | . | .
CCN(CCCNC(=O)CCCOc1cc(=O)n(C)c2ccccc12)Cc1ccccc1 | 1 | 9 | 52* | -3 | -2 | 6 | 17 | .
CCOC(=O)Cc1csc(/N=C/c2c(O)n(-c3ccc(C)c(C)c3)c(=O)c3ccccc23)n1 | 1 | 34 | 73* | 1 | -1 | 70 | 16 | .
COc1ccc(C(C[N+](=O)[O-])c2c(-c3ccccc3)cc3ccccn23)c(OC)c1 (stereo not given) | -1 | -8 | 53* | 1 | -4 | 7 | 38 | 71*
Cn1c(O)c(/C=C2\C=Nc3ccccc32)sc1=Nc1ccc(C(=O)O)cc1 | 2 | 7 | 35 | -12 | -2 | -7 | . | .

Source: PubChem
